Molecules are shown by their SMILES. Where “and” joins values, the source holds several entries; their conditions need not be identical. Identical values can stand only once. Some compounds were tested as several samples or in several runs, with calls that do not always agree. Calls of active or inactive are those of the source. The calls were made as follows: active = hit-call score of the fitted dose curve at least 0.9, where 1 is the maximum; inactive = score below 0.9.

Read-out in this test: Interleukin-8 (IL8), CXCL8 (gene 3576)
The test can be described thus: BSK_3C_IL8: BioMAP Diversity Plus: 3C Assay for Interleukin-8 (IL8) Biomarker Activity (AID 2283020). The conditions noted are these: primary human endothelial cells (HUVEC); actives raise or lower the signal. How it is done:
BSK_3C is a cell-based, multiplexed-readout assay that uses umbilical vein endothelium, a human vascular primary cell, with measurements taken at 24 hours after chemical dosing in a 96-well plate.BSK_3C_IL8 is an assay component measured in the BSK_3C assay. It measures IL-8 antibody related to regulation of gene expression using ELISA technology.Data from the assay component BSK_3C_IL8 was analyzed into 1 assay endpoint. This assay endpoint, BSK_3C_IL8, was analyzed with bidirectional fitting relative to DMSO as the negative control and baseline of activity. Using a type of binding reporter, gain or loss-of-signal activity can be used to understand changes in the signaling as they relate to the gene CXCL8. Furthermore, this assay endpoint can be referred to as a primary readout, because this assay has produced multiple assay endpoints where this one serves a signaling function. To generalize the intended target to other relatable targets, this assay endpoint is annotated to the cytokine intended target family, where the subfamily is interleukins.
The levels of cell surface (or secreted, indicated by the prefix "s") biomarker endpoints were measured by ELISA. Overt cytotoxicity to cells in confluent adherent cultures (all systems other than the BT system) was assessed by measuring total protein levels using sulforhodamine B (SRB) staining in parallel cultures at the time of biomarker measurements, indicated as SRB endpoints. For proliferation assays for adherent cell types, individual cell types are cultured at sub-confluence and relative cell numbers quantified by SRB staining at time points optimized for each system (48 h: 3C and CASM3C systems; 72 h: BT and HDF3CGF systems; 96 h: SAg system). SRB was performed by staining cells with 0.1% SRB after fixation with 10% TCA and reading wells at 560 nm.Viability and proliferation of PBMC (T cells) was quantified by Alamar Blue reduction for the SAg and BT systems. For PBMC viability (referred to as PBMC Cytotoxicity within the assay endpoint names), cells were plated (75,000/well in a 96-well plate) and then chemical samples added for 1 h before addition of activators, SEB and TSST-1 (20 ng/mL final concentration each). Cells were incubated for 90 h. Then, Alamar Blue (20 uL/well) (Invitrogen, Cat DAL1100) was added for 6 h, and the plates were read with a fluorescence microplate reader at 546/580 nm (excitation/emission). For PBMC proliferation, cells were plated and activated as above but incubated for only 16 h prior to addition of Alamar Blue. Plates were read after 6 h.
Take `Oc1c(Cl)cc(Cl)c(Cl)c1Cl`: the AC50 was 20 µM (active).

On to `CC=C(C)C=CC=C(C)C`, for which the outcome was inactive.

Take `C=CCCCCCCCCC=O`: the outcome was inactive. On the same count and under the same terms, the value for `Nc1nc(N)nc(-c2ccccc2)n1` was “inactive”; that for `O=C(Cl)c1c(Cl)c(Cl)c(C(=O)Cl)c(Cl)c1Cl` was “inactive”.

`CCC1(C)C(=O)N(Cl)C(=O)N1Cl` (stereo not given): the outcome was inactive. For the compound `CC1=CC=C(C(C)C)CC1`, the outcome was inactive. With `CCCCCCCCCCCC(C)=O`, the AC50 was 28.6 µM (active).

As to `CC1(C)CC(O)CC(C)(C)N1[O]`, the outcome was inactive. Still for that read-out and setting: the value for `Nc1ccc(C(=O)O)cc1` was “inactive”; that for `CC(C)CCCCCOC(=O)CS` was “inactive”. Turning to `C=C(C)C(=O)OCCCCCCCCCCCC`, the outcome was inactive.

`c1ccc(Nc2cccc3ccccc23)cc1`: the AC50 was 27.6 µM (active) and 24.6 µM (active).

As for `Cc1ccc([N+](=O)[O-])cc1N`, the outcome was inactive.

`Oc1ccc(/C=C/c2cc(O)cc(O)c2)cc1`: the result was inactive. The same measure, in the same setting: then `CCc1cccc(C)c1N(C(=O)CS(=O)(=O)O)C(C)COC` (stereo not given), with “inactive”. Turning to `CC/C=C\CCOC(=O)c1ccccc1O`, the AC50 is 34.7 µM (active). As to `C=CC(=O)OCC(C)OCC(C)OCC(C)OC(=O)C=C` (stereo not given), the AC50 was 20 µM (active).

For the compound `Cc1c(O)cccc1O`, the outcome was inactive. For `CCCC(C)C(=O)OCC` (stereo not given), the outcome was inactive. For `Oc1ccccc1Cc1ccccc1O`, the result was inactive. The same measure, in the same setting: then `CC(Cl)COP(=O)(OCC(C)Cl)OCC(C)Cl` (stereo not given), with “inactive”; and `C=CC(=O)OCCCCCCCC(C)C`, with “inactive”; and `Clc1cc(Cl)c(Cl)c(Cl)c1Cl`, with “inactive”. On the same count and under the same terms, the value for `c1ccc2c(c1)[nH]c1ccccc12` was “inactive”. On the same count and under the same terms, then `CC(c1cc(C(C)(C)C)cc(C(C)(C)C)c1O)c1cc(C(C)(C)C)cc(C(C)(C)C)c1O`, with “inactive”; and `CC(CCC(=O)O)(c1ccc(O)cc1)c1ccc(O)cc1`, with “inactive”. As to `COC(OC)(C(=O)c1ccccc1)c1ccccc1`, the AC50 was 0.016 µM (active). Turning to `O=C1CCCCCCCCCCC1`, the outcome was inactive. Same read-out and setting: then `O=C(Oc1ccccc1)c1ccccc1C(=O)Oc1ccccc1`, with “inactive”. Take `C[N+](C)(C)CCCNS(=O)(=O)C(F)(F)C(F)(F)C(F)(F)C(F)(F)C(F)(F)C(F)(F)C(F)(F)C(F)(F)F`: the concentration at half-maximal activity (AC50) is 44.3 µM (active) and the outcome was inactive.

For the compound `CCCCC1C(=O)N(c2ccccc2)N(c2ccccc2)C1=O`, the outcome was inactive. Same read-out and setting: the value for `O=C(O)C(F)(F)C(F)(F)C(F)(F)C(F)(F)C(=O)O` was “inactive”.

Regarding `CC/C=C\C/C=C\C/C=C\CCCCCCCC(=O)OC`, the AC50 was 37.2 µM (active). On to `C=CC(=O)NC(C)(C)C`, for which the result was inactive. Regarding `Nc1cccc(N)n1`, the result was inactive. Turning to `CCOC(=O)C1=NOC(c2ccccc2)(c2ccccc2)C1`, the AC50 is 3.97 µM (active). With `CCOC(=O)C1=NN(c2ccc(Cl)cc2Cl)C(C)(C(=O)OCC)C1` (stereo not given), the result was inactive. The same measure, in the same setting: then `C=CC(=O)NCOCCCC`, with “inactive”.

(Values after PubChem BioAssay (EPA / NIEHS).)
